In all, about 86,000 compounds went through this assay and about 1,400 (1.6%) were called active. Only a selection was taken, and actives are over-represented in it overall. Values without a mark were called inactive. No stated cut-off is given here; in the data, active means inhibition above about 50%; inactive means the rest.
These compounds were tested against Estrogen receptor (Homo sapiens) (UniProt P03372) (assay: ERα–SRC-1 coactivator interaction inhibitors, primary screen, biochemical, TR-FRET, ERα LBD, estradiol-bound (AID 629;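 further: 0% = receptor plus peptide control and 100% = peptide only without receptor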)). Conditions: TR-FRET ER-alpha LBD / SRC-1 peptide, at 25.6 µM, stronger effect = higher value.
Estrogen receptor (Homo sapiens), sequence (P03372 whole entry, looked up, the tested form may be a part): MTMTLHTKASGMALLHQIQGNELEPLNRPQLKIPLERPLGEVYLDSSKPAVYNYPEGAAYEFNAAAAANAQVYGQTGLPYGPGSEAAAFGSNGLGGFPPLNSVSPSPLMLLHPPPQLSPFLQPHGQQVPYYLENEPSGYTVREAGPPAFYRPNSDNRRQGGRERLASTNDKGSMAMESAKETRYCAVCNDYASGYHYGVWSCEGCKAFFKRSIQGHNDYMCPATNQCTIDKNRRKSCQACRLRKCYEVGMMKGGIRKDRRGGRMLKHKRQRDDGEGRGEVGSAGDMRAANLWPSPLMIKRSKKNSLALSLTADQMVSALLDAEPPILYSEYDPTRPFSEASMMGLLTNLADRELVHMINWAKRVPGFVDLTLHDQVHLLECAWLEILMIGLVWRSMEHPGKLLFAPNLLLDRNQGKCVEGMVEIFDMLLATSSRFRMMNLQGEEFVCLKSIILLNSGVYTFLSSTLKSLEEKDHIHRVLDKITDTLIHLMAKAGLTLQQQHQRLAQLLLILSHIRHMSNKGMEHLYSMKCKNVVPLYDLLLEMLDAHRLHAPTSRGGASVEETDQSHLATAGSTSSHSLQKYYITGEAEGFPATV

First: O=C(CN1CCN(C(=O)c2ccco2)CC1)Nc1ccc2c(c1)OCO2
Second: COc1ccccc1NC(=O)CN1CCN(S(=O)(=O)c2ccc(Br)cc2)CC1
The inhibition of the first is lower: -22.6% for the first, 39.3% for the second.

Compared with `CCOC(=O)C1=C(CSc2nnnn2C)N(C)C(=O)NC1c1ccccc1` (stereo not drawn), `CCSc1ccccc1C(=O)NCc1ccc(OC)cc1` is lower in inhibition: -4.78% for the first, -6.6% for the second.

Compared with `O=C(NCc1ccco1)c1cc(-c2cccnc2)nc2ccc(Cl)cc12`, `O=C(Nc1ccccc1)Nc1ccccc1C(=O)NCc1ccco1` is lower in inhibition: 10.8% for the first, -4.11% for the second.

First: CCn1c(=N)c(C(=O)NCCCOC)cc2c(=O)n3cccc(C)c3nc21
Second: COc1ccc(CNC(=O)c2cc3c(=O)n4ccccc4nc3n(CC3CCCO3)c2=N)cc1 (stereo not drawn)
The inhibition of the first is lower: -7.26% for the first, 3.23% for the second.

Compared with `Cc1ccc(/C=N/NC(=O)C2=NNC(c3ccccc3)(c3ccccc3)C2)c(O)c1`, `COc1ccc(OC)c(NC(=O)c2cnn(-c3ccccc3Cl)c2NC(=O)c2ccco2)c1` is lower in inhibition: 21.9% for the first, -3.16% for the second.

First: COC(=O)/C(NC(C)=O)=C(\C)c1ccc(Cl)cc1
Second: CC(=O)NC1=NN(C(C)=O)C(C)(c2ccc(Cl)s2)S1 (stereo not drawn)
The inhibition of the first is lower: -8.11% for the first, 2.57% for the second.

Going from `CN(C)c1ccnc2sc3c(=O)n(-c4ccc(Cl)cc4)cnc3c12` to `Cc1cnc(C(=O)OCC(=O)Nc2ccc(Cl)cc2Cl)cn1`, the inhibition falls from 42.5% to -9.26%.

Compared with `COC(=O)C1=C(C(=O)OC)C2(OC1c1ccc(Br)cc1)C(=O)c1ccccc1C2=O` (stereo not drawn), `COc1cc2c(cc1NC(=O)CN1CCN(S(=O)(=O)c3ccc(F)cc3)CC1)oc1ccccc12` is higher in inhibition: -2.52% for the first, 14.2% for the second.

Compared with `O=C(c1cccc(F)c1)N1CCC(O)(c2cccnc2)CC1`, `CCCCNC(=O)C1(c2ccc(OC)cc2)CCOCC1` is higher in inhibition: 1.95% for the first, 25.4% for the second.

In the case of `CCCNC(=O)CN(Cc1ccccc1F)S(=O)(=O)c1ccc(C)cc1`, the inhibition is reported as 5.89%.

With `O=C(NCc1ccco1)c1cccn2c(=O)c3cc(Br)ccc3nc12` the inhibition was 56.4% [fluorescence artefact?] (active).
`COc1ccc(CCn2c(=N)c(C(=O)NCc3ccco3)cc3c(=O)n4cccc(C)c4nc32)cc1` was tested, and the inhibition was 65.7% [fluorescence artefact?] (active).
For `COc1ccc(CN2CCn3ncc(C(=O)Nc4ccc(Cl)cc4Cl)c3C2=O)cc1`, the inhibition was 54.9% [fluorescence artefact?] (active).
For `O=C(CN1CCN(S(=O)(=O)c2ccc(F)cc2)CC1)Nc1ccccc1F`, the inhibition was 64.5% [fluorescence artefact?] (active).
